Records with an inconclusive call do not appear. Values without a mark were called inactive. Active and inactive are the calls of the source. Calls come from the whole dose curve; as a rule, active = well fitted cell-killing curve with a large enough effect; inconclusive = small, poorly fitted or top-dose-only effect, or effect the other way; inactive = no such curve, though single readings can be large or run the other way. Residues, ends and D or L forms follow the SMILES beside them. *: point of attachment. Cbz = O=C(OCc1ccccc1)*
Assay: Quantitative High-Throughput drug screen in 47 multiple myeloma cell lines against the NCATS MIPE library collection: LP1_DSMZ cell viability assay (AID 1918982); note: nearly all actives have a fitted effect of over 35% in size
Conditions: LP1 myeloma viability, CellTiter-Glo ATP luminescence, 48 h; series mostly up to 45.8 µM; viability (% of control): at the top concentration
Description: PI: Beverly A. Mock Ph.D.
Laboratory of Cancer Biology and Genetics,
Center for Cancer Research, National Cancer Institute,
National Institute of Health, Bethesda, Maryland
Drug resistance and disease progression are common in multiple myeloma (MM) patients, underscoring the need for new therapeutic combinations. […] We hypothesized that effective combinations would reduce MYC expression and enhance p16 activity. […] These preclinical data identify potentially useful drug combinations for evaluation in drug-resistant MM and reveal potential mechanisms of combined drug sensitivity.
Described herein is the primary MIPE qHTS used to cherrypick compounds. Validated compounds were then further tested for potential synergistic activiy.
[1] Peat TJ, Gaikwad SM, Dubois W, Gyabaah-Kessie N, Zhang S, Gorjifard S, Phyo Z, Andres M, Hughitt VK, Simpson RM, Miller MA, Girvin AT, Taylor A, Williams D, D'Antonio N, Zhang Y, Rajagopalan A, Flietner E, Wilson K, Zhang X, Shinn P, Klumpp-Thomas C, McKnight C, Itkin Z, Chen L, Kazandijian D, Zhang J, Michalowski AM, Simmons JK, Keats J, Thomas CJ, Mock BA. Drug combinations identified by high-throughput screening promote cell cycle transition and upregulate Smad pathways in myeloma. Cancer Lett. 2023 Aug 1;568:216284. doi: 10.1016/j.canlet.2023.216284. Epub 2023 Jun 24. PMID: 37356470; PMCID: PMC10408729.
SEQUENCE No. (e.g., 1, 2, 3, etc.); […] (e.g., Cells, Incubation, Reagent, etc.); VALUE and DESCRIPTION.
1; Cells; 5 uL; white, solid bottom 1536-well Greiner assay plate.
2; Compounds; 23 nL; Kalypsis pin tool (Wako USA) equipped with a 1536-well pin head to transfer to the assay plates.
3; Incubation; 48 hours; 37C incubation.
4; Reagent;5uL; CellTiter Glo (Promega).
5; Detector; 425V; Luminescence; Viewlux PerkinElmer.
NOTES (numbers refer to Sequence numbers above)
1. The cell-based screening methods employed in this study were like those previously published. Briefly, the corresponding myeloma cell lines were screened in 1,536-well plates with 500 cells, 5-uL per well for inhibition of cell viability (assessed by measuring ATP levels with CellTiterGlo).
2. NCATS MIPE 4.0 library of approved and investigational drugs were added using the Kalypsis pin tool. Wells treated with DMSO only for 100% viability and media only for 0% viability were used as controls.
3. The assay plates were covered and incubated for 48 hours in a 37C, 5% CO2 incubator with controlled humidity.
4. After 48 hours, CellTilter-GloTM luminescent substrate mix (Promega) reagent was added to the assay plate and plates we incubated for 5 min at room temperature.
5. Signal was measured as median relative luminescence units on a ViewLux (PerkinElmer) multiplate reader.
[1] Heske CM, Davis MI, Baumgart JT, Wilson K, Gormally MV, Chen L, Zhang X, Ceribelli M, Duveau DY, Guha R, Ferrer M, Arnaldez FI, Ji J, Tran HL, Zhang Y, Mendoza A, Helman LJ, Thomas CJ. Matrix Screen Identifies Synergistic Combination of PARP Inhibitors and Nicotinamide Phosphoribosyltransferase (NAMPT) Inhibitors in Ewing Sarcoma. Clin Cancer Res. 2017 Dec 1;23(23):7301-7311. doi: 10.1158/1078-0432.CCR-17-1121. Epub 2017 Sep 12. PMID: 28899971; PMCID: PMC6636827.
For O=c1c(O)c(-c2ccc(O)c(O)c2)oc2cc(O)ccc12, the Potency was 23.5 µM (active). With CCC[C@H]1C[C@H](C(=O)N[C@@H]([C@@H]2O[C@@H](SC)[C@@H](O)[C@@H](O)[C@@H]2O)[C@H](C)Cl)N(C)C1 the “viability (% of control)” value was 104%. For CN(C)c1ccc2cc(C(=O)N[C@@H](CCCN=C(N)CCl)C(=O)NCc3ccccc3)ccc2c1, the Potency was 14.8 µM (active). With CN[C@H](CC(C)C)C(=O)N[C@H]1C(=O)N[C@@H](CC(N)=O)C(=O)N[C@@H]2C(=O)N[C@H]3C(=O)N[C@H](C(=O)N[C@H](C(=O)O)c4cc(O)cc(O)c4-c4cc3ccc4O)[C@H](O)c3ccc(c(Cl)c3)Oc3cc2cc(c3O[C@@H]2O[C@H](CO)[C@@H](O)[C@H](O)[C@@H]2O[C@H]2C[C@](C)(N)[C@H](O)[C@H](C)O2)Oc2ccc(cc2Cl)[C@H]1O the “viability (% of control)” value was 119%. For CCCCCCCCCCCCc1ccc(S(=O)(=O)Nc2nncs2)cc1, the “viability (% of control)” value was 80.4%. For Cc1noc(-c2ccc(CSCCC(=O)O)cc2)c1NC(=O)OC(C)c1ccccc1Cl (stereo not given), the “viability (% of control)” value was 113%. With C=CCNc1c(O)cc2c(O)c1C[C@@H](C)C[C@H](OC)[C@@H](O)[C@@H](C)C=C(C)[C@H](OC(N)=O)[C@@H](OC)C=CC=C(C)C(=O)N2 the Potency was 1.87 µM (active). With CCOC(=O)C=C[C@H](C[C@@H]1CCNC1=O)NC(=O)[C@@H](CC(=O)[C@@H](NC(=O)c1cc(C)on1)C(C)C)Cc1ccc(F)cc1 the “viability (% of control)” value was 99.1%. For CC(C=CC(=O)NO)=C[C@@H](C)C(=O)c1ccc(N(C)C)cc1, the Potency was 0.372 µM (active). For CC(C)[C@H](CO)Nc1nc(Nc2cccc(Cl)c2)c2ncn(C(C)C)c2n1, the Potency was 23.5 µM (active). With C[C@@H]1CC[C@@]2(OC1)OC1CC3C4CC=C5CC(O)CCC5(C)C4CCC3(C)C1[C@@H]2C (stereo not given in full) the “viability (% of control)” value was 126%. For OC[C@@H](O)[C@@H](O)[C@H](O)[C@@H](O)CO, the “viability (% of control)” value was 108%. With CCN1CCN(C(=O)N[C@H](C(=O)N[C@@H]2C(=O)N3C(C(=O)O)=C(CSc4nnnn4C)CS[C@@H]23)c2ccc(O)cc2)C(=O)C1=O the “viability (% of control)” value was 119% [at 15.3 µM]. In the case of O=C(C=CC#Cc1cccc(NS(=O)(=O)c2ccccc2)c1)NO, the Potency is reported as 0.935 µM (active). For C=CCNC1=C2C[C@@H](C)C[C@H](OC)[C@@H](O)[C@@H](C)C=C(C)[C@H](OC(N)=O)[C@@H](OC)C=CC=C(C)C(=O)NC(=CC1=O)C2=O, the Potency was 5.9 µM (active). In the case of CCOc1cc2c(c(F)c1OCC)C(=N)N(CC(=O)c1cc(N3CCOCC3)c(OC)c(C(C)(C)C)c1)C2, the Potency is reported as 16.6 µM (active). In the case of O=C(O)C(=O)Nc1cccc(C2=NN=N[N]2)c1, the “viability (% of control)” value is reported as 102%. In the case of C[C@]12C=CC(=O)N[C@@H]1CC[C@H]1[C@H]3CC[C@@H](C(=O)Nc4cc(C(F)(F)F)ccc4C(F)(F)F)[C@@]3(C)CC[C@@H]12, the “viability (% of control)” value is reported as 84.1%. For CCC(C(=O)O)C1CCC(C)C(C(C)C(O)C(C)C(=O)C(CC)C2OC3(C=CC(O)[C@@]4(CC[C@](C)(C5CC[C@@](O)(CC)C(C)O5)O4)O3)C(C)CC2C)O1 (stereo not given in full), the Potency was 4.69 µM (active). With Cc1ccc(-n2[nH]c(C)c(N=Nc3cccc(-c4cccc(C(=O)O)c4)c3O)c2=O)cc1C the Potency was 16.6 µM (active). With CN(C)CCN1C(=O)c2cccc3cc(N)cc(c23)C1=O the Potency was 20.9 µM (active). In the case of C=C(C)[C@@H]1CC[C@]2(C(=O)O)CC[C@]3(C)[C@H](CC[C@@H]4[C@@]5(C)CC[C@H](O)C(C)(C)[C@@H]5CC[C@]43C)[C@@H]12, the “viability (% of control)” value is reported as 106%. With N#Cc1cc(NC(=O)Nc2nnc(-c3ccncc3)s2)ccc1-c1cn[nH]c1 the “viability (% of control)” value was 99.5%. With CCOC(=O)[C@H](CCc1ccccc1)N[C@@H](C)C(=O)N1[C@@H](C(=O)O)C[C@H]2CCC[C@@H]21 the Potency was 20.9 µM (active). For CC(C)C[C@H](NC(=O)CNC(=O)c1cc(Cl)ccc1Cl)B1OC(=O)CC(CC(=O)O)(C(=O)O)O1 (stereo not given in full), the Potency was 0.0743 µM (active). For CCCCCCCCCCCCCCCC(=O)OC[C@@H](NC(=O)C(Cl)Cl)[C@H](O)c1ccc([N+](=O)[O-])cc1, the “viability (% of control)” value was 92.9%. With OCc1ccccc1O[C@@H]1O[C@H](CO)[C@H](O)[C@H](O)[C@H]1O the “viability (% of control)” value was 121%. In the case of OCCNC1CCCc2c1[nH]c1ccc(-c3ccccc3)cc21 (stereo not given), the Potency is reported as 23.5 µM (active). With C=CC[C@@H]1C=C(C)C[C@H](C)C[C@H](OC)[C@H]2O[C@@](O)(C(=O)C(=O)N3CCCC[C@H]3C(=O)O[C@H](C(C)=C[C@@H]3CC[C@H](O)[C@H](OC)C3)[C@@H](C)[C@@H](O)CC1=O)[C@@H](C)C[C@@H]2OC the Potency was 3.32 µM (active). In the case of C[C@H]1COc2c(N3CCN(C)CC3)c(F)cc3c(=O)c(C(=O)O)cn1c23, the “viability (% of control)” value is reported as 127%. In the case of C=C1C[C@@]2(O)O[C@@]3(C[C@H]2C(C)C)[C@H](C)CC[C@H]13, the “viability (% of control)” value is reported as 95.2%. In the case of NC1=N[C@H]2[C@H](CS[C@H]2CCCCC(=O)O)N1, the “viability (% of control)” value is reported as 107% [at 23.2 µM]. For O=C1CSC(=O)N1C(CCc1ccncc1)COc1ccc(-c2cccc([N+](=O)[O-])c2)cc1 (stereo not given), the Potency was 5.9 µM (active). With COc1cc(OC)cc(-c2ccc3ncc4ccc(=O)n(-c5ccc(N6CCNCC6)c(C(F)(F)F)c5)c4c3c2)c1 the Potency was 5.9 µM (active). For c1cncc(CN2CCC(n3ncc4c(N5CCOCC5)nc(-c5ccc6[nH]ccc6c5)nc43)CC2)c1, the Potency was 5.9 µM (active). In the case of CC(C)C[C@@H](C=O)NC(=O)[C@H](CC(C)C)NC(=O)[C@H](CC(C)C)NC(=O)OCc1ccccc1 (Cbz-Leu-Leu-Leu-aldehyde), the Potency is reported as 0.662 µM (active). In the case of COc1ccc(S(=O)(=O)Nc2cccnc2Nc2ccc(O)cc2)cc1, the Potency is reported as 0.148 µM (active). For NC(=NCCCCCCN=C(N)N=C(N)Nc1ccc(Cl)cc1)N=C(N)Nc1ccc(Cl)cc1, the Potency was 11.8 µM (active). For CCN(CC)CCNC(=O)c1c(C)[nH]c(C=C2C(=O)Nc3ccc(F)cc32)c1C, the Potency was 30.3 µM (active). In the case of COc1cccc2c1C(=O)c1c(O)c3c(c(O)c1C2=O)C[C@@](O)(C(=O)CO)C[C@@H]3O[C@H]1C[C@H](N)[C@H](OC2CCCCO2)[C@H](C)O1 (stereo not given in full), the Potency is reported as 18.7 µM (active).

From PubChem BioAssay (NCATS)
Potency is the fitted concentration of half-maximal effect.
